Experimental findings from ChEMBL document CHEMBL3433997, “St. Jude Leishmania screening dataset” (2016) are described below.

“And” between values parts separate entries of the source, which are not always exact repeats. Equal values may be shown once.

The target in one test is Solute carrier family 2, facilitated glucose transporter member 1 (Homo sapiens) (UniProt P11166). The test can be described thus: ST_JUDE_LEISH: Cytotoxicity at 2uM final concentration against transgenic Leishmania Mexicana promastigotes LmGLUT1 that are glucose transport deficient and complemented with the human glucose transporter GLUT1. Activity is measured by DNA content using SYBR green in vitro. It counts as functional.
Chain of Solute carrier family 2, facilitated glucose transporter member 1 (Homo sapiens) (P11166 whole entry): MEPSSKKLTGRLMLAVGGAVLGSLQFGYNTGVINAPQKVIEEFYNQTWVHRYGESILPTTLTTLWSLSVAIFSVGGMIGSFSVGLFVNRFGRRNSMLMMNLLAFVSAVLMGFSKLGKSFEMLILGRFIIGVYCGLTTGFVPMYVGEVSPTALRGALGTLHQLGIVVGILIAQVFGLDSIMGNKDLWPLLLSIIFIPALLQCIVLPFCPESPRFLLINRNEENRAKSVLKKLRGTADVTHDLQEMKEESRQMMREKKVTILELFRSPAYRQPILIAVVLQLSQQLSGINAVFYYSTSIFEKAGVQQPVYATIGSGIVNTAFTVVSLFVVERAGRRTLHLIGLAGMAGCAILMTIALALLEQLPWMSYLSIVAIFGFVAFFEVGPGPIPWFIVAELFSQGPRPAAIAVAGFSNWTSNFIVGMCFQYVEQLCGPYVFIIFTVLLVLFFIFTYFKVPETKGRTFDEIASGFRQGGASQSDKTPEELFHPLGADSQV
As for `O=C(Nc1ccc(-c2cccc(-c3nc4cc(F)ccc4[nH]3)c2)cc1)Nc1ccc(Cl)c(Cl)c1`, the inhibition was 3.29%.
On the same count and under the same terms, then `COc1ccc2c(=O)c(I)c(C)[nH]c2c1`, with -1.2%.
Same read-out and setting: then `CCN(CC)CCN(Cc1ccc(-c2ccc(C(F)(F)F)cc2)cc1)C(=O)Cn1c(CCc2cccc(F)c2F)nc(=O)c2sccc21`, with 0.1%.
On the same count and under the same terms, the result for `O=C(NC(=S)Nc1cc(C(F)(F)F)cc(C(F)(F)F)c1)c1ccc(Cl)cc1` reads 0.72%.
As to `CNC(=O)c1ccc2nc(-c3ccc(-c4ccccc4)cc3)n(CC3CCN(CC4CCCC4)CC3)c2c1`, the inhibition turned out to be 1.8%.
Still for that read-out and setting: then `Cc1cccc2nc(-c3cccc(-c4cccc(NC(=O)c5cn(C)c(=O)n5C)c4)c3)[nH]c12`, with 1.98%.
The same measure, in the same setting: then `COc1cc(NC(=O)/C=C/c2ccccc2OC(F)(F)F)cc(OCCN2CCN(CCN3CCOCC3)CC2)c1`, with 3.4%; and `CCCC1(NC[C@@H](O)[C@H](Cc2ccccc2)NC(=O)c2cc(NCC)cc(N3CCCCS3(=O)=O)c2)CCC1`, with 4.81%.
The same measure, in the same setting: the result for `CCNc1cc(C(=O)N[C@@H](Cc2ccccc2)[C@H](O)CNC2CC3CCC2C3)cc(N2CCCCS2(=O)=O)c1` (stereo not given in full) reads 1.78%.
As to `CCC(C(=O)Nc1ccccc1)n1nc(-c2ccc(C)c(S(=O)(=O)N3CCCCC3)c2)ccc1=O` (stereo not given), the inhibition came to 3.12%.
Still for that read-out and setting: then `COc1ccc(S(=O)(=O)N2CCC(NS(=O)(=O)c3ccc(F)cc3)CC2)cc1`, with 3.51%; and `CC1(C)CCCN(C(=O)c2cccc(-n3nc(-c4ccc(Cl)cc4)cc3N)c2)C1`, with 2.79%; and `CCCC(C)Nc1nc(C)cc(N[C@@H](Cc2ccccc2)C(=O)NCCOc2ccccc2)n1` (stereo not given in full), with 4.27%.
Same read-out and setting: the result for `CCCCOc1ccc(-c2nc3ccccc3[nH]2)cc1` reads 9.74%; that for `Cc1cc(N(CCO)CCCN2CCCCC2)nc(Nc2ccc(Cl)cc2)n1`, 1.77%; that for `COc1ccc(-c2cc(NCc3ccc(-n4ccnc4)cc3)nc(Nc3ccccc3)n2)cc1`, 2.37%.
Same read-out and setting: then `CC(C)N1CCC(N(Cc2ccc(-c3ccc(Cl)cc3)cc2)C(=O)Cn2c(CCc3cccc(F)c3F)nc(=O)c3ccccc32)CC1`, with 6.02%.
For the molecule `CC(=O)NCCNc1nccc(N2CCc3ncnc(Nc4ccc(OCc5ccccn5)c(Cl)c4)c3C2)n1`, the inhibition is 0.91%.
On the same count and under the same terms, the result for `CC(CC1CCCCC1)NCc1ccccc1OCCC(=O)N1CCCC1C(N)=O` (stereo not given) reads 3.79%.
On the same count and under the same terms, the result for `CN(Cc1cnc2nc(N)nc(N)c2n1)c1ccc(C(=O)N[C@@H](CCC(=O)O)C(=O)O)cc1` reads 3.29% and 4.83% and 0.58%.
Same read-out and setting: then `CC(C)CCNCc1ccc(OCc2cccc(C(=O)Nc3ccccc3)c2)c(I)c1`, with 3.34%; and `O=C(Nc1ccccc1)Nc1cccc(-c2nn3c(OCCN4CCCC4)cccc3c2-c2ccncc2)c1`, with 5.75%.
`CC(C)c1ccc(CN2CCC(CNC(=O)c3cc(-c4ccc(N(C)C)cc4)cs3)C2)cc1` (stereo not given): the inhibition stood at 2.27%.
The same measure, in the same setting: the result for `Nc1c2ccccc2nc2cc(Cl)ccc12` reads 3.29%; that for `CCC(=O)Oc1ccc(NC(=O)c2cccc(OC)c2)cc1`, 1.64%.
Still for that read-out and setting: the result for `CC(=O)Nc1ccc2[nH]cc(C3CCN(CC4CCC(NC(=O)/C=C/c5ccccc5Cl)CC4)CC3)c2n1` (stereo not given) reads 6.86%.
Turning to `Cc1cccc2nc(-c3cccc(-c4cccc(NC(=O)NCc5ccccc5)c4)c3)[nH]c12`, the inhibition stood at 3.73%.
For the molecule `NS(=O)(=O)c1cccc(-c2ccc3nccc(-c4cccc(S(N)(=O)=O)c4)c3c2)c1`, the inhibition worked out at 2.86%.
Still for that read-out and setting: the result for `COc1ccc2ccccc2c1C=NNc1ccnc2cc(Cl)ccc12` reads 1.99%.
On the same count and under the same terms, then `CC(=O)Nc1cccc(C(=O)Nc2cccc(-c3ccc(-c4nc5cccc(C)c5[nH]4)cc3)c2)c1`, with 0.33%; and `O=S(=O)(Nc1ccc(CCN2CCCCC2CCN2CCCC2)cc1)c1cccc2cccnc12` (stereo not given), with 1.48%.
Turning to `Cc1ccc(C(=O)N2CCc3cc4nccc(N5CCN6CCC[C@H]6C5)c4cc32)cc1`, the inhibition came out at 1.81%.
The same measure, in the same setting: the result for `CC(C)CNCc1ccc(-c2ccc(CN(CCCN3CCN(C)CC3)C(=O)CCC3CCCC3)cc2)cc1` reads 55.1%; that for `NC1CCN(CCNCc2cccc(-c3ccc(-c4nc5cc(F)ccc5[nH]4)cc3)c2)C1` (stereo not given), 7.06%; that for `O=c1cc(NCCCNCc2cc3ccccc3s2)[nH]c2ccccc12`, 4.89%.
Turning to `COc1ccc(O)c(C(=O)c2cc(C#N)c(=O)n(-c3ccc(Oc4ccccc4)cc3)c2)c1`, the inhibition is 10.2%.
The same measure, in the same setting: the result for `CN(c1ccccc1)S(=O)(=O)c1cccc(NC(=O)c2ccc(-n3ccnc3)c([N+](=O)[O-])c2)c1` reads 2.91%; that for `CCCC(=O)Nc1ccc(OCCCN(Cc2ccccc2F)c2ccc(C#N)c(C(F)(F)F)c2)cc1`, 1.79%; that for `O=C(/C=C/c1ccc(C(F)(F)F)cc1)NCCCCCN1CCCN(C(=O)Nc2ccc(F)c(Cl)c2)CC1`, 1.19%.
On to `COc1ccc(Nc2nc(NCc3cccc(NS(C)(=O)=O)c3)cc(-c3ccc(OC)cc3)n2)cc1`, for which the inhibition turned out to be 4.4%.

A further test deals with Hexose transporter 1 (Plasmodium falciparum) (UniProt O97467). The test can be described thus: ST_JUDE_LEISH: Cytotoxicity at 2uM final concentration against transgenic Leishmania Mexicana promastigotes LmPfHT that are glucose transport deficient and complemented with the Plasmodium falciparum hexose transporter. Activity is measured by DNA content using SYBR green in vitro. It is filed as functional.
As for `O=C(Nc1ccc(-c2cccc(-c3nc4cc(F)ccc4[nH]3)c2)cc1)Nc1ccc(Cl)c(Cl)c1`, the inhibition was found to be 1.92%.
The same measure, in the same setting: then `COc1ccc2c(=O)c(I)c(C)[nH]c2c1`, with -1.12%; and `CCN(CC)CCN(Cc1ccc(-c2ccc(C(F)(F)F)cc2)cc1)C(=O)Cn1c(CCc2cccc(F)c2F)nc(=O)c2sccc21`, with 1.36%; and `O=C(NC(=S)Nc1cc(C(F)(F)F)cc(C(F)(F)F)c1)c1ccc(Cl)cc1`, with -0.34%.
As to `CNC(=O)c1ccc2nc(-c3ccc(-c4ccccc4)cc3)n(CC3CCN(CC4CCCC4)CC3)c2c1`, the inhibition came out at 0.69%.
Consider `Cc1cccc2nc(-c3cccc(-c4cccc(NC(=O)c5cn(C)c(=O)n5C)c4)c3)[nH]c12`, for which the inhibition came out at 1.44%.
On the same count and under the same terms, then `COc1cc(NC(=O)/C=C/c2ccccc2OC(F)(F)F)cc(OCCN2CCN(CCN3CCOCC3)CC2)c1`, with 3.05%; and `CCCC1(NC[C@@H](O)[C@H](Cc2ccccc2)NC(=O)c2cc(NCC)cc(N3CCCCS3(=O)=O)c2)CCC1`, with 2.33%.
On the same count and under the same terms, then `CCNc1cc(C(=O)N[C@@H](Cc2ccccc2)[C@H](O)CNC2CC3CCC2C3)cc(N2CCCCS2(=O)=O)c1` (stereo not given in full), with 1.76%; and `CCC(C(=O)Nc1ccccc1)n1nc(-c2ccc(C)c(S(=O)(=O)N3CCCCC3)c2)ccc1=O` (stereo not given), with 4.1%; and `COc1ccc(S(=O)(=O)N2CCC(NS(=O)(=O)c3ccc(F)cc3)CC2)cc1`, with 2.07%.
For `CC1(C)CCCN(C(=O)c2cccc(-n3nc(-c4ccc(Cl)cc4)cc3N)c2)C1`, the inhibition amounted to 1.98%.
Still for that read-out and setting: the result for `CCCC(C)Nc1nc(C)cc(N[C@@H](Cc2ccccc2)C(=O)NCCOc2ccccc2)n1` (stereo not given in full) reads 3.26%; that for `CCCCOc1ccc(-c2nc3ccccc3[nH]2)cc1`, 8.64%.
On the same count and under the same terms, the result for `Cc1cc(N(CCO)CCCN2CCCCC2)nc(Nc2ccc(Cl)cc2)n1` reads 1.35%; that for `COc1ccc(-c2cc(NCc3ccc(-n4ccnc4)cc3)nc(Nc3ccccc3)n2)cc1`, 0.85%.
On the same count and under the same terms, the result for `CC(C)N1CCC(N(Cc2ccc(-c3ccc(Cl)cc3)cc2)C(=O)Cn2c(CCc3cccc(F)c3F)nc(=O)c3ccccc32)CC1` reads 5.38%; that for `CC(=O)NCCNc1nccc(N2CCc3ncnc(Nc4ccc(OCc5ccccn5)c(Cl)c4)c3C2)n1`, 1.71%; that for `CC(CC1CCCCC1)NCc1ccccc1OCCC(=O)N1CCCC1C(N)=O` (stereo not given), 3.8%.
As for `CN(Cc1cnc2nc(N)nc(N)c2n1)c1ccc(C(=O)N[C@@H](CCC(=O)O)C(=O)O)cc1`, the inhibition was 2.33% and 2.91% and 0.06%.
Same read-out and setting: the result for `CC(C)CCNCc1ccc(OCc2cccc(C(=O)Nc3ccccc3)c2)c(I)c1` reads 3.14%.
In the case of `O=C(Nc1ccccc1)Nc1cccc(-c2nn3c(OCCN4CCCC4)cccc3c2-c2ccncc2)c1`, the inhibition was 6.38%.
Same read-out and setting: then `CC(C)c1ccc(CN2CCC(CNC(=O)c3cc(-c4ccc(N(C)C)cc4)cs3)C2)cc1` (stereo not given), with 3.51%; and `Nc1c2ccccc2nc2cc(Cl)ccc12`, with 1.91%.
Turning to `CCC(=O)Oc1ccc(NC(=O)c2cccc(OC)c2)cc1`, the inhibition turned out to be 1.17%.
Same read-out and setting: then `CC(=O)Nc1ccc2[nH]cc(C3CCN(CC4CCC(NC(=O)/C=C/c5ccccc5Cl)CC4)CC3)c2n1` (stereo not given), with 5.52%; and `Cc1cccc2nc(-c3cccc(-c4cccc(NC(=O)NCc5ccccc5)c4)c3)[nH]c12`, with 5.29%.
In the case of `NS(=O)(=O)c1cccc(-c2ccc3nccc(-c4cccc(S(N)(=O)=O)c4)c3c2)c1`, the inhibition came to 0.59%.
Consider `COc1ccc2ccccc2c1C=NNc1ccnc2cc(Cl)ccc12`, for which the inhibition was found to be 0.95%.
Same read-out and setting: then `CC(=O)Nc1cccc(C(=O)Nc2cccc(-c3ccc(-c4nc5cccc(C)c5[nH]4)cc3)c2)c1`, with 1.27%.
In the case of `O=S(=O)(Nc1ccc(CCN2CCCCC2CCN2CCCC2)cc1)c1cccc2cccnc12` (stereo not given), the inhibition worked out at 1.12%.
Same read-out and setting: then `Cc1ccc(C(=O)N2CCc3cc4nccc(N5CCN6CCC[C@H]6C5)c4cc32)cc1`, with 0.6%; and `CC(C)CNCc1ccc(-c2ccc(CN(CCCN3CCN(C)CC3)C(=O)CCC3CCCC3)cc2)cc1`, with 52%; and `NC1CCN(CCNCc2cccc(-c3ccc(-c4nc5cc(F)ccc5[nH]4)cc3)c2)C1` (stereo not given), with 11.1%.
The same measure, in the same setting: the result for `O=c1cc(NCCCNCc2cc3ccccc3s2)[nH]c2ccccc12` reads 6.01%; that for `COc1ccc(O)c(C(=O)c2cc(C#N)c(=O)n(-c3ccc(Oc4ccccc4)cc3)c2)c1`, 8.65%; that for `CN(c1ccccc1)S(=O)(=O)c1cccc(NC(=O)c2ccc(-n3ccnc3)c([N+](=O)[O-])c2)c1`, 3.61%.
The same measure, in the same setting: the result for `CCCC(=O)Nc1ccc(OCCCN(Cc2ccccc2F)c2ccc(C#N)c(C(F)(F)F)c2)cc1` reads 0.66%; that for `O=C(/C=C/c1ccc(C(F)(F)F)cc1)NCCCCCN1CCCN(C(=O)Nc2ccc(F)c(Cl)c2)CC1`, 1.85%; that for `COc1ccc(Nc2nc(NCc3cccc(NS(C)(=O)=O)c3)cc(-c3ccc(OC)cc3)n2)cc1`, 5.23%.

In general, inhibition refers to the change of the read-out against control, counted positive when it falls.
